Experimental data taken from PubChem BioAssay (NCATS).
Results filed as inconclusive are left out. Calls of active or inactive are those of the source. Calls follow the shape of the dose curve; as a rule, active = well fitted curve in the direction sought with a large enough effect; inconclusive = small, poorly fitted or top-dose-only effect, or another doubt; inactive = no such curve, though single readings can be large; an effect the other way counts as inactive or inconclusive.

What was measured:
[1] = Cell Viability - LYMP2-017 (AID 972);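 also: series mostly up to about 92 µM; cells exposed to compound for 24 hours at 37 °C; nearly all actives have a fitted effect of over 55% in size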
How it was run: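 Steps: plate 2500 lymphoblastoid cells per well; incubate 5 hr at 37 C; add compound across a concentration series and incubate 24 hr at 37 C; add CellTiter-Glo and read luminescence after 30 min at room temperature; fit Hill curves for AC50.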

[2] = Cell Viability - LYMP2-023 (AID 975);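 also: cellular ATP measured by luciferase luminescence as viability proxy; series mostly up to about 92 µM; cells exposed to compound for 24 hours at 37 °C; nearly all actives have a fitted effect of over 55% in size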
How it was run: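 Concentration-dependent drop in intracellular ATP measures acute cytotoxicity in a human lymphoblastoid line treated for 24 hours in complete culture medium. AC50 values are taken from Hill-equation fits of qHTS data.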

[3] = Cell Viability - LYMP2-025 (AID 976);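 also: series mostly up to about 92 µM; cells exposed to compound for 24 h at 37 °C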
How it was run: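 In qHTS format, LYMP2-025 lymphoblastoid cells in complete culture medium received compound for 24 hr; ATP-based CellTiter-Glo signal gave viability, with AC50 derived by Hill equation.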

[4] = Cell Viability - LYMP2-002 (AID 977);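 also: series mostly up to about 92 µM; compound exposure lasted 24 h at 37 °C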
How it was run: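 Cytotoxicity is scored as concentration-dependent loss of cellular ATP in a human lymphoblastoid line after 24 hr compound treatment at 37 C. AC50 is obtained by modelling concentration-response data with the Hill equation.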

[5] = Cell Viability - LYMP2-006 (AID 978);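 also: series mostly up to about 92 µM; cells exposed to compound for 24 hours; nearly all actives have a fitted effect of over 60% in size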
How it was run: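 Concentration-dependent loss of intracellular ATP in a human lymphoblastoid line after 24 hr treatment at 37 C was measured by CellTiter-Glo luminescence, with AC50 values obtained from standard Hill-equation modelling.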

[6] = Cell Viability - LYMP2-007 (AID 979);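 also: cells exposed to compound for 24 h before reading; nearly all actives have a fitted effect of over 60% in size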
How it was run: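 Acute toxicity is scored as a concentration-dependent fall in intracellular ATP in human lymphoblastoid cells treated 24 hr at 37 C, measured by luciferase luminescence; Hill-equation modelling yields AC50.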

[7] = Cell Viability - LYMP2-008 (AID 980);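 also: cells exposed to compound for 24 h at 37 °C; nearly all actives have a fitted effect of over 60% in size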
How it was run: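 Acute cytotoxicity is scored as concentration-dependent loss of cellular ATP in a human lymphoblastoid line after 24 hr treatment at 37 C. ATP is quantified by luciferase luminescence.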

[8] = Cell Viability - LYMP2-010 (AID 981);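 also: cells exposed to compound for 24 hours at 37 °C; nearly all actives have a fitted effect of over 55% in size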
How it was run: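 Acute toxicity is scored as a concentration-dependent loss of cellular ATP in human lymphoblastoid cells after 24 hr compound exposure in complete medium. Tetraoctylammonium bromide is the positive control.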

[9] = Cell Viability - LYMP2-012 (AID 982);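 also: cellular ATP by luciferase luminescence where a drop means cytotoxicity; cells exposed to compound for one day before reading; nearly all actives have a fitted effect of over 55% in size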
[10] = Cell Viability - LYMP2-014 (AID 983);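 also: series mostly up to about 92 µM; cells exposed to compound for 24 h at 37 °C; nearly all actives have a fitted effect of over 50% in size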
How it was run: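 Decrease in intracellular ATP after 24 hr treatment at 37 C, measured by luciferase luminescence, indicated cytotoxicity. Concentration-response data were fitted with the standard Hill equation to give AC50.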

[11] = Cell Viability - LYMP2-016 (AID 984)
How it was run: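 Acute toxicity in a Coriell human lymphoblastoid line is scored as loss of intracellular ATP over 24 h of treatment in complete medium. CellTiter-Glo signal is fitted across concentrations with the Hill equation to give AC50.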

[12] = Cell Viability - LYMP2-018 (AID 985);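 also: compound exposure lasted 24 hr at 37 °C; nearly all actives have a fitted effect of over 50% in size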
How it was run: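 Acute cytotoxicity is scored as a concentration-dependent drop in intracellular ATP after 24 hr exposure of the lymphoblastoid line in complete culture medium, measured by luciferase luminescence. Potency is expressed as AC50 from Hill modelling.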

[13] = Cell Viability - LYMP2-020 (AID 986)
How it was run: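 Acute cytotoxicity in a human lymphoblastoid line is scored as a concentration-dependent fall in cellular ATP after 24 hr at 37 C in complete medium. The positive control is tetraoctylammonium bromide, and potency is given as Hill-fit AC50.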

[14] = Cell Viability - LYMP2-022 (AID 987); also: nearly all actives have a fitted effect of over 55% in size
How it was run: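 Acute toxicity in a human lymphoblastoid line is scored as decreased intracellular ATP after 24 hr compound treatment at 37 C. ATP is measured by CellTiter-Glo luminescence; curves are fitted with the Hill equation to give AC50.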

[15] = Cell Viability - LYMP2-024 (AID 988); also: nearly all actives have a fitted effect of over 60% in size
How it was run: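 Acute toxicity is measured as concentration-dependent loss of intracellular ATP in a human lymphoblastoid line treated 24 hours at 37 C. Luciferase luminescence quantifies ATP; AC50 values come from standard Hill-equation modelling.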

[16] = Cell Viability - LYMP2-026 (AID 989);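 also: cells exposed to compound for 24 h at 37 °C; nearly all actives have a fitted effect of over 50% in size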
How it was run: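 Concentration-dependent loss of intracellular ATP in human lymphoblastoid cells after 24 hr at 37 C, quantified by luciferase luminescence. AC50 derived from standard Hill equation.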

[17] = Cell Viability - LYMP1-002 - Assay at 24 hr (AID 993)
How it was run: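 qHTS, LYMP1-002 lymphoblastoid, 24 h cpd, 37 C, CellTiter-Glo ATP luminescence; AC50 via Hill eq.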

[18] = Cell Viability - LYMP1-002 - Assay at 40 hr (AID 994); also: nearly all actives have a fitted effect of over 60% in size
How it was run: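 Viability in the human lymphoblastoid line was measured as intracellular ATP via CellTiter-Glo after 40 hr compound exposure. Tetraoctylammonium bromide served as positive control.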

[19] = biological target: Alpha-galactosidase A (Homo sapiens) (UniProt P06280); assay: Counterscreen for Glucocerebrosidase Inhibitors: qHTS Assay for Human alpha-Galactosidase at pH 4.5 (AID 992)
Chain of Alpha-galactosidase A (Homo sapiens) (P06280 whole entry, looked up): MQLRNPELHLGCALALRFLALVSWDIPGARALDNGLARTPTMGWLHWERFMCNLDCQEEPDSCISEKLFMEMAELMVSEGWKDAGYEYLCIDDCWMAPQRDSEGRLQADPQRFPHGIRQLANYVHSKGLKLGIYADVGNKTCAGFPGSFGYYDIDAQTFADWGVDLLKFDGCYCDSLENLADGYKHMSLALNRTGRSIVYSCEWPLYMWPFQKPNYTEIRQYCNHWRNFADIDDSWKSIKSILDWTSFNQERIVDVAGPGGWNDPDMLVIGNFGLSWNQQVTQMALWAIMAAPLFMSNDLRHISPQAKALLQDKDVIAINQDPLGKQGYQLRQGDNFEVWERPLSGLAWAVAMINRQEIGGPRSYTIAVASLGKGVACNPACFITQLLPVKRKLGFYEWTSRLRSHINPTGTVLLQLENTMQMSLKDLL
How it was run: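 Enzyme at 2 nM final was combined with compound (0.7 nM to 77 uM) and 80 uM 4-methylumbelliferyl alpha-D-galactopyranoside in 50 mM citric acid, 0.005% Tween-20, pH 4.5. After 20 min at room temperature, fluorescence was read (Ex 365/Em 440 nm); AC50 came from Hill fits.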

[20] = biological target: alpha-glucosidase (Oryza sativa, rice) (UniProt Q653V4); assay: Counterscreen for Glucocerebrosidase Inhibitors: qHTS Assay for Rice alpha-Glucosidase at pH 5.0 (AID 997)
How it was run: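 Rice alpha-glucosidase (4 nM final) with 400 uM 4-methylumbelliferyl-alpha-D-glucopyranoside in citrate buffer pH 5.0, 20 min at room temperature, stopped at pH 10; fluorescence 365/440 nm, compounds 0.7 nM–77 uM, AC50 from Hill fits.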

Measured: Potency

C/C=C/C=C/C(=O)O
inactive: [1] | [2] | [3] | [4] | [5] | [6] | [7] | [8] | [9] | [10] | [11] | [12] | [13] | [14] | [15] | [16] | [17] | [18]

c1ccc2ccccc2c1
inactive: [1] | [2] | [3] | [4] | [5] | [6] | [7] | [8] | [9] | [10] | [11] | [12] | [13] | [14] | [15] | [16] | [17] | [18]

C[C@H](CCC(=O)O)[C@H]1CC[C@H]2[C@@H]3[C@H](O)C[C@@H]4C[C@H](O)CC[C@]4(C)[C@H]3C[C@H](O)[C@]12C
inactive: [1] | [2] | [3] | [4] | [5] | [6] | [7] | [8] | [9] | [10] | [11] | [12] | [13] | [14] | [15] | [16] | [17] | [18]

ClC(Cl)Cl
inactive: [1] | [2] | [3] | [4] | [5] | [6] | [7] | [8] | [9] | [10] | [11] | [12] | [13] | [14] | [15] | [16] | [17] | [18]

Nc1nccs1
inactive: [1] | [2] | [3] | [4] | [5] | [6] | [7] | [8] | [9] | [10] | [11] | [12] | [13] | [14] | [15] | [16] | [17] | [18]

NCCN
inactive: [1] | [2] | [3] | [4] | [5] | [6] | [7] | [8] | [9] | [10] | [11] | [12] | [13] | [14] | [15] | [16] | [17] | [18]

Cc1cc(C)c(NC(=O)C[C@H](CC(=O)O)c2cccc3ccccc23)c(C(=O)N2CCC3(CCCC3)CC2)c1
inactive: [19] | [20]

CC(C)(C)CC(C)(C)c1ccc(OCCO)cc1
inactive: [1] | [2] | [4] | [5] | [6] | [7] | [8] | [9] | [10] | [11] | [12] | [13] | [14] | [15] | [16] | [17] | [18]

CC(C)O
inactive: [1] | [2] | [3] | [4] | [5] | [6] | [7] | [8] | [9] | [10] | [11] | [12] | [13] | [14] | [15] | [16] | [17] | [18]

C[C@@](Cc1ccc(O)c(O)c1)(NN)C(=O)O
inactive: [19] | [20]

Nc1ncnc2c1ncn2[C@H]1CC[C@@H](CO)O1
inactive: [1] | [2] | [3] | [4] | [5] | [6] | [7] | [8] | [9] | [10] | [11] | [12] | [13] | [14] | [15] | [16] | [17] | [18]

CCCCC
inactive: [1] | [2] | [3] | [4] | [5] | [6] | [7] | [8] | [9] | [10] | [11] | [12] | [13] | [14] | [15] | [16] | [17] | [18]

NC(N)=O
inactive: [1] | [2] | [3] | [4] | [5] | [6] | [7] | [8] | [9] | [10] | [11] | [12] | [13] | [14] | [15] | [16] | [17] | [18]

CC1=CC(=O)NS(=O)(=O)O1
inactive: [1] | [2] | [3] | [4] | [5] | [6] | [7] | [8] | [9] | [10] | [11] | [12] | [13] | [14] | [15] | [16] | [17] | [18]

Oc1cccc(O)c1O
inactive: [1] | [2] | [3] | [4] | [5] | [7] | [9] | [10] | [11] | [12] | [13] | [16] | [17] | [18]
